Screens as filed in PubChem.
This excerpt belongs to a sample that is enriched for hits.
RGS12 GoLoco inh: RGS12 GoLoco-Gai1 interaction inhibition. P63096. Gai1:RGS12 GoLoco peptide FP, rhodamine, 10 min. Potency, µM (highest dose often 61.6 µM), hits mostly inhibitors. 230,000 compounds, 0.44% hits. AID 880; active means well fitted inhibition curve with a large enough effect, not every such curve was filed as active; inactive means no such curve, though single readings can be large or run the other way; further: nearly all actives have a fitted effect of over 30% in size
IMPase Li cell: membrane-permeable IMPase blocker, potentiated with lithium | CHO-M1 cells, IP1 TR-FRET (IP-One), carbachol + lithium | Potency, µM (series often up to 59.4 µM), actives largely listed as inhibitors | 210,000 compounds, 0.35% hits | AID 1457;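 further: IP1 builds up when IMPase is blocked and the TR-FRET signal falls; nearly all actives have a fitted effect of over 50% in size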
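Steps: plate 2000 CHO-M1 cells per well and culture 16–30 h; add compound and lithium; incubate 30 min, 37C; add d2-IP1 tracer and Eu cryptate anti-IP1 antibody in lysis buffer; read after 10 min at room temperature.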
MBNL1-CUG inh: blocks human MBNL1 binding to CUG repeat RNA. Q9NR56. TR-FRET MBNL1-His/biotin-(CUG)12 binding, 665/545 ratio. Potency, µM (titrated, usually from 57.5 µM), actives largely listed as inhibitors. 280,000 compounds, 0.036% hits. AID 2675; active means well fitted inhibition curve with a large enough effect in the signal ratio, with a control signal flat, not every such curve was filed as active; inconclusive means small, poorly fitted or top-dose-only effect, or effect the other way, or a change in a side signal; inactive means no such curve, though single readings can be large or run the other way; the % refers to the signal ratio
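Compound titration spanned 92 nM–58 uM against the MBNL1-His/biotin-(CUG)12 complex. After 60 min at room temperature with 5 nM streptavidin-XL665 and 0.055 ng/ul terbium anti-His, ratiometric 665/545 nm emission (Ex 340 nm) normalized to controls.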
NPSR antagonist: antagonists of human neuropeptide S receptor cAMP signaling | Q6W5P4 | CHO-NPSR cells, cAMP TR-FRET, antagonist mode | Potency, µM (titrated, usually from 38.3 µM), hits mostly inhibitors | 220,000 compounds, 1% hits; further: nearly all actives have a fitted effect of over 50% in size
Tb PFK block: blocks T. brucei phosphofructokinase. O15648. T. brucei PFK, ADP-Glo luminescence. Potency, µM (top dose mostly 57.5 µM), actives largely listed as inhibitors. 330,000 compounds, 0.17% hits; further: nearly all actives have a fitted effect of over 60% in size
Target sequence (O15648 whole entry, looked up): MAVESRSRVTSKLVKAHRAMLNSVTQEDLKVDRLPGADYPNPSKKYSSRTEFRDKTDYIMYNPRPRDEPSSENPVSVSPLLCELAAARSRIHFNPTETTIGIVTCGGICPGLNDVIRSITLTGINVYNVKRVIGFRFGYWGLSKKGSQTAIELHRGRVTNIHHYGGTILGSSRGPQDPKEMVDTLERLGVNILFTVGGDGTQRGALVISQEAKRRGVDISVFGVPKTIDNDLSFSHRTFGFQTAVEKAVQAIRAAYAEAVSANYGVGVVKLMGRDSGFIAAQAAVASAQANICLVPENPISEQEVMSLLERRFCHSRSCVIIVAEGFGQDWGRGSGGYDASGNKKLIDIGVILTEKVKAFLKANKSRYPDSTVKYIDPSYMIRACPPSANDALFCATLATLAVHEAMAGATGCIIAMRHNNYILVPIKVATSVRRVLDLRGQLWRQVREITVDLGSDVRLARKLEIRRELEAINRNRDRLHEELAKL
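Luminescent ADP detection (ADP-Glo, two-step: ATP depletion then ADP-to-ATP conversion for luciferase) reported PFK activity after 45 min room-temperature reaction of 1.25 nM enzyme with 0.5 mM F6P and 0.1 mM ATP at pH 8.0.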
Hits are given with their value; . = inactive; ? = inconclusive; / = no result shown; ! = not confirmed by another sample; [ ] = remark or other dose. Unless noted, the call rests on the fitted dose curve; in most records, active means well fitted curve in the direction sought with a large enough effect; inconclusive means small, poorly fitted or top-dose-only effect, or another doubt; inactive means no such curve, though single readings can be large; an effect the other way counts as inactive or inconclusive.

SMILES	RGS12 GoLoco inh	IMPase Li cell	MBNL1-CUG inh	NPSR antagonist	Tb PFK block
CSc1cccc(NC(=S)N2CCC(N(C)C3CCCCC3C)CC2)c1 (stereo not drawn)	.	.	.	.	.
O=C(c1ccc(S(=O)(=O)N2CCCC2)cc1)N1CCC(CN2C(=O)c3cccc4cccc(c34)C2=O)CC1	.	/	.	10µM	.
CCOC(=O)c1c(NC(=O)/C=C/C(=O)O)sc(C)c1-c1ccc(C(C)(C)C)cc1	.	.	.	10µM	.
O=C(COC(=O)c1ccc(Cl)c(S(=O)(=O)N2CCCC2)c1)NCc1ccccc1	/	/	/	/	.
O=C(NCCc1ccc2c(c1)OCCO2)c1ccccn1	/	/	.	/	.
Cc1ccc(C2C(C#N)=C(N)SC(N)=C2C#N)c(C)c1	.	7.9µM	?	.	.
Cc1c2cccn2cc[n+]1C	8.9µM	.	.	.	.
O=C1c2ccccc2-c2onc3ccc(N4CCCC4)c1c23	.	.	/	13µM	.
CCOC(=O)/C(=C\c1cccc(O)c1)c1nc2sc(C)c(C)c2c(=O)[nH]1	.	.	/	10µM	.
COC(=O)c1cc(NC(=O)c2c(Cl)nc3sccn23)cc(C(=O)OC)c1	.	11µM	.	.[7.67 µM]	.
O=c1c(Cl)c(Cl)cnn1Cc1nnc(-c2ccccc2Br)o1	.	.	.	.	.
Oc1ccc2ccccc2c1N=Nc1ccccn1	.	.	?	7.9µM	.
CCOc1ccc(CCNC(=O)COC(=O)c2oc3ccccc3c2COC)cc1OCC	/	/	/	/	.
COc1ccc(-n2c(SCC(=O)Nc3cc(C)on3)nc3c([nH]c4ccccc43)c2=O)cc1	.	5µM	.	?	.
CCOC(=O)c1c(NC(=O)/C=C\C(=O)O)sc(C)c1-c1ccccc1	.	.	.	.	.
Cc1c(C(=O)NC2CCC(C)CC2)oc2ccccc12 (stereo not drawn)	/	/	.	/	.
COc1cc(/C=C2/S/C(=N/S(=O)(=O)Cc3ccccc3)NC2=O)c([N+](=O)[O-])cc1OC	25µM	/	/	.[7.67 µM]	.
COc1ccc(Br)cc1C(=O)Nc1ccc(C(=O)NCC(C)C)cc1	.	.	.	.	.
Cc1cc2c3c(c1)C(C)(c1ccccc1)CC(C)(C)N3C(=O)C21C(C#N)=C(N)OC2=C1C(=O)CC(C)(C)C2 (stereo not drawn)	.	.	.	10µM	.
Cc1c(C(=O)O)sc2ncnc(N3CCCCC3C)c12 (stereo not drawn)	.	5.6µM	.	.	.
N#C/C(=C\c1ccc(N2CCOCC2)o1)c1ccccc1	7.1µM	.	.	?	?
O=C(CCNS(=O)(=O)c1ccc2[nH]c(=O)oc2c1)Nc1ccccc1	/	/	.	/	.
Cc1cc(=O)oc2cc(OC(=O)CCN3C(=O)c4ccccc4C3=O)ccc12	.	8.9µM	.	.	.
O=C1C=CC(=O)c2c(O)c(Cl)c(Cl)c(O)c21	0.35µM	.	/	/	/
CCOC(=O)CS(=O)(=O)c1nc(-c2ccccc2)cc(C(F)(F)F)n1	.	.	.	10µM	.
SMILES	RGS12 GoLoco inh	IMPase Li cell	MBNL1-CUG inh	NPSR antagonist	Tb PFK block
CC1=C(C)/C(=N\OS(=O)(=O)c2ccccc2)C=CC1=O	.	.	.	5.01µM	.
CCn1c(C)c(CCC(=O)O)c(=O)n2nc(-c3ccccc3OC)cc12	.	10µM	.	.	.
CS(=O)(=O)c1nc(-c2cccs2)cc(C(F)(F)F)n1	.	.	.	3.2µM	.
CCOC(=O)CCS(=O)(=O)c1nc(-c2ccccc2)cc(C(F)(F)F)n1	.	.	.	7.9µM	.
C=CCCC	.	.	/	/	/
NC(=O)c1ccsc1N	20µM	.	?	.	.
CN1Cc2c(N3CCOCC3)nc3sc(C(=O)c4ccc(Br)cc4)c(N)c3c2CC1(C)C	.	/	?	13µM	.
CC1=C(CO)C(=O)OC([C@@H](C)C2CC[C@H]3C4C[C@H]5O[C@]56[C@@H](O)C=CC(=O)[C@]6(C)C4CC[C@]23C)C1 (stereo partly drawn)	.	/	.	5µM	.
CCC(C)C(NC(=O)c1ccccc1NC(=O)c1ccco1)C(=O)NNC(=O)c1ccncc1 (stereo not drawn)	.	/	.	.	.
O=C(Nc1ccc2c(c1)OCCO2)c1cc(-c2ccccn2)nc2ccc(Br)cc12	.	13µM	.	.	.
Cn1c(=O)c(-c2ccc(Cl)cc2)nc2cnc(N3CCNCC3)nc21	.	.	/	/	/
